# Test results as given in PubChem BioAssay (NCATS).
# Where “and” joins values, the source holds several entries; their conditions need not be identical. Equal values may be shown once. Inconclusive results are not listed. Calls of active or inactive are those of the source. Calls follow the shape of the dose curve; as a rule, active = well fitted activation curve with a large enough effect; inconclusive = small, poorly fitted or top-dose-only effect; inactive = no such curve, though single readings can be large or run the other way.
# Biological target: Cellular tumor antigen p53 (Homo sapiens) (UniProt P04637)
# Sequence (P04637 whole entry, looked up): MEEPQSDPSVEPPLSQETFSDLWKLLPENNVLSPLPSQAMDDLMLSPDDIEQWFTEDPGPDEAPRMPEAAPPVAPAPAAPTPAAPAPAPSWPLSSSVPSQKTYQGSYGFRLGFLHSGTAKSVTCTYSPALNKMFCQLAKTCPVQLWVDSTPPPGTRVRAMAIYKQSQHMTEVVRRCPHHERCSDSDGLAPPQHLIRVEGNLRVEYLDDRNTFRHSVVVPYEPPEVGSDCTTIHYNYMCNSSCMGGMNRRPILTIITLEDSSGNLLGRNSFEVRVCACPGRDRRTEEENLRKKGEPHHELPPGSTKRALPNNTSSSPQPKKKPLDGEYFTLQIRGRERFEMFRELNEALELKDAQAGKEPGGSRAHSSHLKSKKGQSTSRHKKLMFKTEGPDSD
# Test: Primary qHTS for small molecule compounds that upregulate eGFP-tagged delta133p53alpha (in N-terminal) cells. (AID 2060322); also: nearly all actives have a fitted effect of over 75% in size;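 as to activation: cells pre-induced with doxycycline then dosed without doxycycline; series mostly up to about 56 µM; 0% = DMSO vehicle and 100% = reference activator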
# Conditions: NCI-H358 eGFP-delta133p53alpha fluorescence, 24 h; activation: active compounds read high
# Summary of the method: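 NCI-H358 cells pre-induced 24 h with 10 ng/ml doxycycline for eGFP-delta133p53alpha, plated dox-free and exposed 24 h at 37C to titrated compounds. Fixed, Hoechst-stained; gated GFP peak intensity by laser scanning cytometry, normalized to DMSO (0%) and 57.5 uM 5-azacytidine (100%).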
# Potency is read from the fitted curve at half-maximal effect.
Structure (SMILES),activation,Potency
c1ccc(N2CCNCC2)cc1,-33.3% (inactive),–
c1ccc2c(c1)sc1ccccc12,-5.02% (inactive),–
CC1=C2C[C@@H]3[C@@H](CC=C4C[C@@H](O)CC[C@@]43C)[C@@H]2CC[C@]12O[C@H]1C[C@H](C)CN[C@H]1[C@H]2C,14% (inactive),–
O=C(O)c1ccc2[nH]cc(CCCCN3CC=C(c4ccccc4)CC3)c2c1,-5.08% (inactive),–
CC(=O)O[C@@]12CO[C@H]1C[C@H](O)[C@@]1(C)C(=O)[C@H](O)C3=C(C)[C@@H](O)C[C@@](O)([C@@H](OC(=O)c4ccccc4)[C@@H]21)C3(C)C,–,30.6 µM (active)
O=C(CCCCl)c1ccc(F)cc1,-10.9% (inactive),–
C[C@@H]1CN(C2CCC(C#N)(c3ccc(F)cc3)CC2)CC[C@]1(C(=O)O)c1ccccc1 (some centres not stated),10.7% (inactive),–
C1CN2CCC1CC2,-19.2% (inactive),–
CC(Cc1ccc2c(c1)OCO2)NO (configuration not stated),-3.95% (inactive),–
CC[C@H]1C=CC=CC[C@@H](C)[C@H](O)[C@@](C)(O)C(=O)[C@@H](C)[C@H](O)[C@@H](C)C(=O)[C@@H](C)[C@H](O)[C@@H](C)C=CC(=O)O[C@@H]2[C@@H](C)[C@H](CC1)O[C@]1(CC[C@H](C)[C@H](C[C@@H](C)O)O1)[C@H]2C,11.3% (inactive),–
CCOC(=O)CC(SP(=S)(OC)OC)C(=O)OCC (configuration not stated),-9.21% (inactive) and 9.21% (inactive),–
C[N+]1(CCF)[C@@H]2CC[C@H]1CC(OC(=O)C(O)(c1ccccc1)c1ccccc1)C2 (some centres not stated),5.08% (inactive),–
